Measured values published in PubChem BioAssay (NCATS).
Values joined by “and” are separate entries in the source; they are usually repeats but may differ in a detail not shown here. Identical values can stand only once. Results filed as inconclusive are left out. Active and inactive are the calls of the source. Calls come from the whole dose curve; as a rule, active = well fitted curve in the direction sought with a large enough effect; inconclusive = small, poorly fitted or top-dose-only effect, or another doubt; inactive = no such curve, though single readings can be large; an effect the other way counts as inactive or inconclusive.

Assays:
[1] = biological target: Cellular tumor antigen p53 (Homo sapiens) (UniProt P04637); assay: Primary qHTS for small molecule compounds that upregulate eGFP-tagged delta133p53alpha (in N-terminal) cells. (AID 2060322); conditions: NCI-H358 eGFP-delta133p53alpha fluorescence, 24 h; activation: active compounds read high;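 note: 0% = DMSO vehicle and 100% = reference activator; nearly all actives have a fitted effect of over 75% in size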
Procedure, shortened: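 NCI-H358 cells pre-induced 24 h with 10 ng/ml doxycycline to express N-terminal eGFP-delta133p53alpha, then dosed 24 h at 37C without doxycycline; fixed, Hoechst-stained, GFP intensity by laser scanning cytometry, normalized to DMSO (0%) and 57.5 uM 5-azacytidine (100%).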

[2] = biological target: Aldehyde dehydrogenase, mitochondrial (Homo sapiens) (UniProt P05091); assay: qHTS for Inhibitors of the Aldehyde Dehydrogenase Family (ALDH2) Primary screen (AID 2061308); conditions: ALDH2 enzyme inhibition qHTS, 1536-well; series mostly up to 56 µM;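 note: plate controls were vehicle for no effect and reference inhibitor for full effect; nearly all actives have a fitted effect of over 55% in size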
[3] = biological target: Retinaldehyde dehydrogenase 3 (Homo sapiens) (UniProt P47895); assay: qHTS for Inhibitors of the Aldehyde Dehydrogenase Family (ALDH1A3) Primary screen (AID 2061315); conditions: ALDH inhibition qHTS; series mostly up to 56 µM;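 note: plate controls were DMSO vehicle for no effect and reference inhibitor for full effect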

Chain of Cellular tumor antigen p53 (Homo sapiens) (P04637 whole entry, looked up): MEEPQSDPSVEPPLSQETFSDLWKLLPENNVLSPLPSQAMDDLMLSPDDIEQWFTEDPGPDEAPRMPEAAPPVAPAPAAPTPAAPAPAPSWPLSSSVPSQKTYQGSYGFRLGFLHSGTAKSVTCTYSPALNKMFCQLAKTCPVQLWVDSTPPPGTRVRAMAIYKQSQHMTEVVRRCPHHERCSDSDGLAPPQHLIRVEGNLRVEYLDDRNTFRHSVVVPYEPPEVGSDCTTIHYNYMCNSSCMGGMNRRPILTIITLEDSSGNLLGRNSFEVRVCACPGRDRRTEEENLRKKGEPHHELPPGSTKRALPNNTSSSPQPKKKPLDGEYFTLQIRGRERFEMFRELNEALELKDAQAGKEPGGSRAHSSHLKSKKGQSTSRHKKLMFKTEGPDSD

CN1[C@@H]2CC[C@H]1CC(OC(=O)c1c[nH]c3ccccc13)C2 (stereo partly specified)
inactive: activation [1] -6.21% and -7.16% | Potency [2] | Potency [3]

CC(C)=CCCC1(C)Oc2cc3c(c4c2C2C(O4)C(C)(O)CCC21)CN(C(CCC(=O)O)C(=O)O)C3=O (stereo unspecified)
inactive: activation [1] -3.05% | Potency [2] | Potency [3]

C=C(C)[C@@H]1CC[C@]2(C(=O)O)CC[C@]3(C)C(CCC4[C@@]5(C)C[C@@H](O)[C@H](O)C(C)(C)C5CC[C@]43C)C12 (stereo partly specified)
inactive: activation [1] -10.7% | Potency [2] | Potency [3]

CCC[C@@H]1C[C@@H](C(=O)N[C@@H]([C@H]2O[C@H](SC)[C@H](O)[C@@H](O)[C@@H]2O)[C@@H](C)O)N(C)C1
inactive: activation [1] 7% | Potency [2] | Potency [3]

COc1c2c(c(C)c3c1C(=O)OC3)OC1(C)CC(O)C(C(C)(C)O)C(C)(CCC(=O)O)C1C2 (stereo unspecified)
inactive: activation [1] 8.4% | Potency [2] | Potency [3]

CC(=O)OC(C)(C)/C=C/C(=O)C(C)(O)C1C(O)CC2(C)C3CC=C(C(C)(C)C(=O)O)C(CC(=O)O)C3(C)C(=O)CC12C (stereo unspecified)
inactive: activation [1] -3.82% | Potency [2] | Potency [3]

Cc1sc(C)c(C(=O)NC2(c3ccc(C(=O)O)cc3)CC2)c1Cc1ccc(C(F)(F)F)cc1
inactive: activation [1] -4.77% | Potency [2] | Potency [3]
